# An excerpt weighted towards active compounds, which were near 19% of everything screened.
# TDP1 cell CPT: growth inhibition of DT40 Tdp1-/-;hTDP1 cells with camptothecin (screen for TDP1 inhibitors) | chicken DT40 Tdp1-/-;hTDP1 cells + 20 nM CPT, ATP luminescence, 48 h | Potency, µM (highest dose often 46.2 µM), for the others: at the top dose activity change, negative = growth inhibition, actives largely listed as inhibitors | 12% of 420,000 active; further: potency means the concentration at half of the fitted maximal effect; nearly all actives have a fitted effect of over 55% in size
#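 Chicken DT40 Tdp1-/- cells complemented with human TDP1, 400 cells/well, exposed to compounds plus 20 nM camptothecin for at least 48 h at 37 C; viability read as ATP content by CellTiter-Glo luminescence.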
# uPA surface inh: blocks generation of uPA at the cell surface; cell surface uPA generation assay, qHTS; Potency, µM (top dose mostly 38.3 µM), for inactives: top-dose activity change, negative = inhibition, usual class: inhibitors; 0.31% of 330,000 active; active means well fitted inhibition curve with a large enough effect; inconclusive means small, poorly fitted or top-dose-only effect; inactive means no such curve, though single readings can be large or run the other way; tested in mouse RAW 264.7 cells; further: potency means the concentration at half of the fitted maximal effect; nearly all actives have a fitted effect of over 55% in size
# HT1080 IDH1KD tx: toxicity to HT-1080 IDH1 knockdown cells (counter line). Potency, µM (highest dose often 46.1 µM), for inactives: top-dose activity, negative = toxicity, actives largely listed as cytotoxic. 2% of 360,000 active. HT-1080 IDH1 knockdown viability, ATP luminescence, 48 h;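 further: potency means the concentration at half of the fitted maximal effect; 0% = DMSO wells and -100% = cell-free medium wells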
#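 Assay cells: HT-1080 with IDH1 knockdown, 750 per well, RPMI/5% FBS. Exposure: 48 h at 37 °C following 2 h pre-incubation. Read: CellTiter-Glo luminescence; fitted concentration-response, curve class assigned.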
# IL-1B inflam inh: inflammasome signaling inhibition, IL-1 beta readout. activity change, % at 57.5 µM. THP-1 LPS/ATP IL-1B secretion, AlphaLISA, 16 h; stronger effect = lower value. AID 743279. 4.7% of 360,000 active; in the data active means activity change below about -50%; inconclusive means mostly about -30% to -49%
#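 Secreted IL-1B measured by AlphaLISA bead assay after 16 h compound exposure of THP-1 cells; compounds (final up to 57.5 uM) added 1 h before LPS (250 ng/mL) and ATP (1.25 mM) stimulation; lower signal means less secretion.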
# HT1080NT lethal: kills 2HG-producing HT-1080-NT fibrosarcoma cells | HT-1080-NT fibrosarcoma viability, CellTiter-Glo ATP luminescence, 48 h | Potency, µM (doses to about 46.1 µM), for inactives: at the top dose activity, negative = less viability, usual class: cytotoxic | 1.6% of 360,000 active;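 further: NT is the 2HG producing partner of a matched IDH1 knockdown line; potency means the concentration at half of the fitted maximal effect; 0% = DMSO-treated cells and -100% = media-only wells without cells; nearly all actives have a fitted effect of over 55% in size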
#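 Viability by CellTiter-Glo luminescence after 48 h compound exposure at 37C of HT-1080-NT cells (750/well, RPMI, 5% FBS). % activity scaled between DMSO wells and medium-only wells, then curve-fitted and categorized by curve class.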
# TDP1 cell noCPT: qHTS for Inhibitors of human tyrosyl-DNA phosphodiesterase 1 (TDP1): qHTS in cells in absence of CPT. DT40 Tdp1-/- hTDP1 cells, no CPT, ATP luminescence, 48 h. AID 686978, 2013. Potency, µM (highest dose often 46.2 µM), for the others: at the top dose activity change, negative = growth inhibition, actives largely listed as inhibitors. 15% of 420,000 active; further: potency means the concentration at half of the fitted maximal effect; nearly all actives have a fitted effect of over 55% in size
#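 Seeded 400 DT40-hTDP1 cells/well (vehicle DMSO, no 20 nM CPT); pinned compounds; ≥48 hr at 37 °C; CellTiter-Glo luminescence as viability measure.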
# Starred values were filed as active, the others as inactive; i = inactive; ? = inconclusive; nt = no result shown; [ ] = dose if it differs, or a comment. Unless noted, the call rests on the fitted dose curve; in most records, active means well fitted curve in the direction sought with a large enough effect; inconclusive means small, poorly fitted or top-dose-only effect, or another doubt; inactive means no such curve, though single readings can be large; an effect the other way counts as inactive or inconclusive. Unless noted, on the % scale 0 is the no-effect control and ±100 the full control effect.
SMILES,TDP1 cell CPT,uPA surface inh,HT1080 IDH1KD tx,IL-1B inflam inh,HT1080NT lethal,TDP1 cell noCPT
COc1ccc(-c2ccc(C(=O)NCc3ccc(N(C)C)cc3)c3occc23)c(C)c1,?,nt,?,-14.9,-12.4%,16.4µM*
CCc1ccc(S(=O)(=O)NCc2ccc3c(c2)CCN3C(=O)c2ccc(C)cc2)cc1,7.31µM*,nt,nt,nt,nt,8.2µM*
O=C(C[n+]1ccccc1)Nc1cc(C(F)(F)F)ccc1Cl,9.0%,3.7%,-9.6%,-9.0,-6.5%,-27.7%
Cc1ccc(-c2nnc(SCC(=O)N/N=C/c3ccc(C)s3)n2-c2ccc(C)cc2)cc1,?,2.1%,-25.3%,-24.9,-26.9%,29.1µM*
CCCCn1c(=O)[nH]c(=O)c2c1nc(-c1ccc(OC(F)F)c(OC)c1)n2C,-26.8%,-4.6%,1.6%,57.0,11.6%,-22.9%
COC(=O)c1ccc(NS(=O)(=O)c2cc(-c3cc(C)no3)ccc2OC)cc1,3.66µM*,?,nt,35.2,nt,2.91µM*
COc1cc(OC)c(NC(c2nnc(-c3ccccc3)o2)c2ccc(F)cc2Cl)cc1Cl (stereo not drawn),?,nt,nt,nt,nt,18.4µM*
Cc1ccc2c(c1)c(C)cc(=O)n2CCC(=O)O,18.1%,1.3%,9.2%,-2.5,8.6%,-4.6%
Cc1cc2c(cc(C(=O)OCC(=O)NCc3cccs3)n2C(C)C)o1,0.82µM*,?,?,13.7,1µM*,0.731µM*
O=C(COC(=O)Cn1cnc2ccccc21)Nc1cc2c(cc1Cl)C(=O)c1ccccc1C2=O,20.6µM*,5.01µM*,-9.6%,17.6,-7.5%,16.4µM*
CS(=O)(=O)N1CCC2(CCCN(c3ncccn3)C2)CC1,5.8%,nt,nt,nt,nt,-18.2%
CCOc1ccc(NC(=O)C2CCCN2S(=O)(=O)c2ccc(OCC)cc2)cc1 (stereo not drawn),1.2%,2.4%,18.6%,65.5,10.6%,-3.0%
O=c1[nH]c2ccccc2c(O)c1O,8.2µM*,-11.0%,?,-92.1*,18.4µM*,5.8µM*
CCCCc1ccc(Nc2ncnc3c2cnn3-c2ccc(C)cc2)cc1,-14.4%,nt,nt,nt,nt,-6.6%
C[N+]1(CC(=O)c2ccc(-c3ccccc3)cc2)CCOCC1,?,nt,nt,nt,nt,-16.2%
CSc1ccc(C(=O)N2CCC(CCC(=O)NC3CC3)CC2)cc1,-3.0%,6.3%,7.5%,-4.3,?,18.5%
CCN(CC)S(=O)(=O)c1ccc2c(c1)N(CC(=O)N1CCN(c3ccc(Cl)cc3)CC1)C(=O)CO2,16.4µM*,nt,nt,nt,nt,16.4µM*
COc1ccc(NC(=O)C2(C)CCCN(C(C)C)C2)cc1F (stereo not drawn),-12.3%,nt,16.1%,-1.8,19.7%,-6.1%
CCOc1ccc(CCNc2cc(C)nc3ncnn23)cc1OCC,20.6µM*,-1.3%,-10.2%,65.4,-12.7%,14.6µM*
O=S(=O)(c1cccs1)N1CN(Cc2cccs2)c2nc3ccccc3nc21,?,-4.7%,-16.9%,-10.3,-17.9%,16.4µM*
COc1cc(C2C3=C(COC3=O)OC(C)(C)Oc3cc4c(cc32)OCO4)cc(OC)c1OC (stereo not drawn),1.03µM*,-5.9%,?,16.5,?,0.731µM*
Cc1ccc(SC2=C(Sc3ccc(C)cc3)C(=O)c3ccccc3C2=O)cc1,0.92µM*,-3.7%,-1.8%,-73.8*,3.2%,1.03µM*
O=c1c(-c2ccccc2)nc2cnc(N3CCOCC3)nc2n1Cc1cccs1,?,nt,nt,nt,nt,-10.0%
CCCC(C(=O)NC1CCCC1)N(C(=O)Cn1nnc(-c2ccc(C)o2)n1)C1CCCC1 (stereo not drawn),?,nt,-24.8%,-18.4,-17.7%,?
CC1(C(=O)NS(=O)(=O)c2ccccc2Cl)CCN1C(=O)c1ccccc1CCc1ccccc1 (stereo not drawn),-8.2%,nt,-10.6%,-23.6,3.4%,?
SMILES,TDP1 cell CPT,uPA surface inh,HT1080 IDH1KD tx,IL-1B inflam inh,HT1080NT lethal,TDP1 cell noCPT
CCN(/C=N/c1sc2c(c1C#N)CCCCC2)CC,?,1.0%,3.6%,-13.5,2.2%,20.6µM*
OCCOCCNc1ncnc2nc[nH]c12,-1.9%,-11.8%,-1.0%,-25.7,0.5%,-5.8%
O=c1[nH]c2ccc(S(=O)(=O)N3CCCCC3)cc2[nH]c1=O,-1.1%,3.6%,22.5%,-6.1,1.3%,?
COC(=O)C1CCN(CCCOc2ccc(CN3CCN(c4ccc([N+](=O)[O-])cc4)CC3)cc2)CC1,-84.1%,6.1%,?,-20.3,?,20.6µM*
C=C(C)CNC(=S)N/N=C/c1ccc([N+](=O)[O-])cc1,-19.4%,-9.7%,2.2%,0.9,0.2%,-2.4%
Cc1c(Cl)cccc1N1C(=O)CC(Sc2ccccc2N)C1=O (stereo not drawn),?,nt,-5.8%,6.2,-4.1%,?
CC1CCc2cc(F)ccc2N1C(=O)CSc1nnc2c3ccccc3n(C)c2n1 (stereo not drawn),18.4µM*,3.6%,12.9%,-14.1,5.9%,20.6µM*
Fc1ccccc1/C=N/n1cc(-c2ccccc2)[nH]c1=S,14.6µM*,-1.0%,14.5%,5.1,-9.6%,8.2µM*
O=C(NC1CCCCC1)C(c1ccccn1)N(C(=O)Cc1cccs1)c1ccc(Cl)cc1 (stereo not drawn),29.1µM*,nt,?,?,?,?
CCN(CC)Cc1cc(Nc2c3ccccc3nc3c4ccccc4n(C)c23)cc(CN(CC)CC)c1O,2.59µM*,-10.4%,?,-112.5*,18.4µM*,5.8µM*
CCCCCCOc1ccc(NC(=O)CC2C(=O)N(CC)C(=S)N2Cc2ccco2)cc1 (stereo not drawn),?,-5.8%,?,-100.8*,-22.9%,?
CCOc1ccc(NC(=O)NCCn2nnc3cc(S(=O)(=O)N(C)C)ccc32)cc1,9.3%,nt,nt,nt,nt,-10.4%
COc1ccc(/C=N\NC(=O)c2ccc(F)cc2)cc1COc1ccccc1C(N)=O,-24.0%,0.4%,-0.6%,i,-4.9%,?
CCn1nc(C)cc1C(=O)NCC1Cc2cccc(-c3cccnc3)c2O1 (stereo not drawn),11.9%[9.04 µM],nt,nt,nt,nt,?
Cn1c(-c2ccccc2)cnc1SCC(=O)N1CCCc2ccccc21,?,-1.7%,5.0%,?,15.1%,?
O=C(Cc1ccc(S(=O)(=O)N2CCOCC2)s1)Nc1cc(C(F)(F)F)ccc1N1CCCC1,?,1.1%,-10.4%,-8.1,-1.8%,20.6µM*
CCOC(=O)c1cccc(NC(=O)c2cn(-c3cccc(OC)c3)c(=O)c3ccccc23)c1,-3.8%,nt,nt,nt,nt,-15.2%
Cc1ccc(Cc2c(-c3ccc(Br)cc3)nc3cc(C)ccn23)cc1,23.1µM*,nt,16.5%,-7.6,20.4%,20.6µM*
COc1ccc(-c2cc(C)no2)cc1S(=O)(=O)NCCCN1CCCCCC1,-11.7%,-3.7%,-2.2%,-51.5*,-9.3%,-2.9%
Cn1cc(-c2coc3c(C(=O)NCc4cccc(Cl)c4)cccc23)cn1,?,nt,-22.2%,-67.6*,?,5.8µM*
